Measurements: PubChem BioAssay AID2284383 (EPA ToxCast)
Records with an inconclusive call do not appear. Activity calls are given as the source filed them. Rule for the calls: active = hit-call score of the fitted dose curve at least 0.9, where 1 is the maximum; inconclusive = response in the unintended direction; inactive = score below 0.9.

The compounds below were run against human Retinoic Acid Receptor gamma (RARg) Agonism, RARG (gene 5916) (UniProt P13631) (assay: ERF_TW_NR_COA_hRARG: Eurofins (ERF) Nuclear Receptor (NR) Functional Coactivator Assay for human Retinoic Acid Receptor gamma (RARg) Agonism).
human Retinoic Acid Receptor gamma (RARg) Agonism, RARG (gene 5916), sequence (P13631 whole entry, looked up): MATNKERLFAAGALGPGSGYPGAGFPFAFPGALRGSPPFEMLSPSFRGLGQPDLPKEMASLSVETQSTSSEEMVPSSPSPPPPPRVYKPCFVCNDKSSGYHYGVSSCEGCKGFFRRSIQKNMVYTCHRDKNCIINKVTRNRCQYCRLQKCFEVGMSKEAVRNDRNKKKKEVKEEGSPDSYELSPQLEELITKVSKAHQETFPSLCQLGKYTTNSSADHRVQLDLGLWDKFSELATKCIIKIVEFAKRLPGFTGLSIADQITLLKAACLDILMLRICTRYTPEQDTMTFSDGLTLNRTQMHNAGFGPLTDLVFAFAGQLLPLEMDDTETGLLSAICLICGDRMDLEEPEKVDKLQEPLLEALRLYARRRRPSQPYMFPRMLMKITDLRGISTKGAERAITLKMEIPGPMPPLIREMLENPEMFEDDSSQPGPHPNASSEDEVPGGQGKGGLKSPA
Protocol: ERF_TW_NR_COA_hRARG is a biochemical, single-readout assay that uses extracted gene-proteins in a cell-free assay. Measurements were taken 16 hours after chemical dosing in a 96-well plate. […] It is designed to measure FRET using a type of binding reporter as detected by fluorescence intensity of AM580 with fluorimetry technology.Data from the assay component ERF_TW_NR_COA_hRARG was analyzed at the assay endpoint, ERF_TW_NR_COA_hRARG, in the positive analysis fitting direction relative to DMSO as the negative control and baseline of activity. Using a type of binding reporter, gain-of-signal activity can be used to understand changes in binding as they relate to gene RARG. To generalize the intended target to other relatable targets, this assay endpoint is annotated to the nuclear receptor intended target family, where the subfamily is non-steroidal.
Human recombinant retinoic acid receptor […] (RARgamma) receptors expressed in bacteria are used. Test compound and/or vehicle is incubated with the 25 nM receptors and binding buffer in modified Tris-HCl buffer pH 7.4 for 16 hours at 4C. Determination of the amount of complex formed is read spectrofluorimetrically (excitation:337 nm, emission:620/665 nm). Test compound-induced increase in fluorescence by 50 percent or more (>/= 50%) relative to the 0.3 uM AM580 response indicates possible RARgamma receptor agonist activity. […] Membrane protein may change from lot to lot, the concentration used will be adjusted if necessary.

SMILES	AC50	outcome
ClC1=C(Cl)[C@]2(Cl)[C@@H]3[C@H]4C[C@H]([C@@H]5O[C@H]45)[C@@H]3[C@@]1(Cl)C2(Cl)Cl	6.15 µM (active)	
ClC1=C(Cl)[C@]2(Cl)[C@@H]3[C@@H]4C[C@@H]([C@H]5O[C@@H]45)[C@@H]3[C@@]1(Cl)C2(Cl)Cl	6.6 µM (active)	
Cc1ccc2cc3c(ccc4ccccc43)c3c2c1CC3		inactive
